Here are results for 40 compounds from PubChem BioAssay (Tox21).

Molecules are shown by their SMILES. Results filed as inconclusive are left out. Entries that show only a call come without a potency. Unmarked numbers belong to inactive results. The source made the active and inactive calls. Calls come from the whole dose curve; as a rule, active = well fitted cell-killing curve with a large enough effect in the repeat runs; inconclusive = weak or mixed curves; inactive = flat fitted curve, though single readings scatter.
Potency is the fitted concentration of half-maximal effect.

A short description of the experiment: qHTS assay to identify small molecule antagonists of the estrogen related receptor (ERR) signaling pathway from Tox21 library - cell viability counter screen (AID 1224834). Note: nearly all actives have a fitted effect of over 30% in size. The settings on record: ERR reporter cells viability, CellTiter-Fluor, 17.5 h; series mostly up to 92.4 µM. From the text:
National Center for Advancing Translational Sciences [NCATS]
NIH Chemical Genomics Center [NCGC]
U.S. Environmental Protection Agency [EPA]
National Institutes of Environmental Health Sciences [NIEHS]
National Toxicology Program [NTP]
U.S. Food and Drug Administration [FDA]
Estrogen related receptors (ERRs), the first orphan nuclear receptors discovered, play an important role in the control of cellular energy metabolism. ERRs are required for high-energy production in response to the environmental challenges. ERR-alpha was also identified as an adverse marker for breast cancer progression; ERR-alpha-positive tumors have a poor prognosis. To screen and to identify environmental compounds that perturb the ERR signaling pathways could provide valuable information for potential therapeutic or preventive measures in the treatment of metabolic disease. To differentiate true ERR antagonists or agonist from cytotoxic substances, the assay is multiplexed with cell viability assay.
Tox21 Assay Protocol Summary:
The ERR cells were dispensed at 2,000 cells/5 ul/well in 1536-well white plates using a Multidrop dispenser. After the assay plates were incubated at a 37 C/5% CO2 incubator for 6 hours, 23 nL of compounds dissolved in DMSO, positive and negative controls or DMSO only was transferred to the assay plate by a pin tool. The plates were incubated at 37 C for 17.5 hours. 1 ul/well of CellTiter-Fluor reagent was added into the assay plates using a Flying Reagent Dispenser. After 30-minute incubation at 37 C/5% CO2, the fluorescence intensity in the plates was measured using a ViewLux plate reader.
(In qHTS, concentration-response curves come from the screen itself.)
For the compound `O=C(O)CC(Cl)C(=O)O` (stereo not given), the Potency entry was “inactive”. Same read-out and setting: the entry for `ClCc1ccccc1` is “inactive”; for `C/C=C/C=O` it is “inactive”.

Turning to `Cc1ccccc1C(=O)Nc1cccc(OC(C)C)c1`, the Potency entry is “inactive”. Still for that read-out and setting: the entry for `CC(C)=CCOc1c2occc2cc2ccc(=O)oc12` is “inactive”; for `CCCCCCCCCCOC(=O)c1ccccc1C(=O)OCCCCCCCCCC` it is “inactive”.

On to `N#C/C(N)=C(/N)C#N`, for which the Potency result was “inactive”. Regarding `C=CCCl`, the Potency entry is “inactive”.

Regarding `COC(=O)C(Br)CBr` (stereo not given), the Potency entry was “inactive”. Still for that read-out and setting: the value for `O=Cc1ccc2c(c1)OCO2` was “inactive”; that for `CCC(Br)(CC)C(=O)NC(N)=O` was “inactive”; that for `ClCc1cccc(Cl)c1` was “inactive”. Take `CC(C)(Cl)[N+](=O)[O-]`: the Potency result was “inactive”.

In the case of `[CH3][Sn]([CH3])([Cl])[Cl]`, the Potency is 62.1 µM (active). The same measure, in the same setting: the value for `CN1C(=O)NC(=O)C(C)(C2=CCCCC2)C1=O` (stereo not given) was “inactive”. The same measure, in the same setting: the entry for `N#Cc1ccc(Cl)cc1` is “inactive”. The same measure, in the same setting: the value for `c1ccoc1` was “inactive”. `COP(=S)(OC)Oc1ccc([N+](=O)[O-])cc1Cl`: the Potency was 48.6 µM (active). Same read-out and setting: the entry for `CCOP(O)OCC` is “inactive”.

Consider `CN1[C@@H]2CC[C@H]1CC(OC(=O)c1cc(Cl)cc(Cl)c1)C2` (stereo not given in full), for which the Potency entry was “inactive”. Same read-out and setting: the entry for `O=C(NC(=O)c1c(F)cccc1F)Nc1ccc(OC(F)(F)C(F)OC(F)(F)F)c(Cl)c1` (stereo not given) is “inactive”. On the same count and under the same terms, the entry for `CC(C)O.CC(C)O.OCCN(CCO)CCO.OCCN(CCO)CCO.[Ti]` is “inactive”; for `O=S(=O)(Cl)c1ccccc1` it is “inactive”; for `O=C=Nc1ccc(Cl)cc1` it is “inactive”. Still for that read-out and setting: the entry for `C#CCOC(C(=O)OCCN(C)C)(c1ccccc1)c1ccccc1` is “inactive”; for `C=CC(=O)NCNC(=O)C=C` it is “inactive”; for `COc1c(C(C)(C)C)cc([N+](=O)[O-])c(C)c1[N+](=O)[O-]` it is “inactive”. Take `NCC(CC(=O)O)c1ccc(Cl)cc1` (stereo not given): the viability change, negative = cytotoxic is 4.17% [at 0.349 µM]. Take `CN1C(=O)C(O)N=C(c2ccccc2)c2cc(Cl)ccc21` (stereo not given): the Potency entry was “inactive”.

As for `C[N+](C)(C)CCCl`, the Potency result is “inactive”.

`O=C(O)COc1ccc(Cl)cc1`: the Potency result was “inactive”.

In the case of `CCOP(=O)(OCC)SCCSCC`, the Potency entry is “inactive”. On the same count and under the same terms, the entry for `N#CCc1ccccc1` is “inactive”; for `ClP(Cl)(Cl)(Cl)Cl` it is “inactive”; for `COP(=S)(OC)Oc1cc(Cl)c(I)cc1Cl` it is “inactive”. On the same count and under the same terms, the value for `NNC(=O)c1cccnc1` was “inactive”; that for `CCCCC(CC)COP(=O)(Oc1ccccc1)Oc1ccccc1` (stereo not given) was “inactive”.

Take `O=C(Nc1ccccc1)Nc1ccnc(Cl)c1`: the Potency was 43.3 µM (active). The same measure, in the same setting: the entry for `COP(=S)(Oc1cc(Cl)c(Br)cc1Cl)c1ccccc1` (stereo not given) is “inactive”. Still for that read-out and setting: the entry for `C=CC(=O)OCCCCO` is “inactive”.
